The whole screen tested about 400,000 compounds, of which about 13,000 (3.2%) were called active. Where a call stands in place of a potency, no number is given. Roughly 18% stayed inconclusive and do not appear here. Calls come from the whole dose curve; as a rule, active = well fitted cell-killing curve with a large enough effect; inconclusive = small, poorly fitted or top-dose-only effect, or effect the other way; inactive = flat fitted curve, though single readings scatter. Only a selection was taken, and actives are over-represented in it overall.
Potency is the fitted concentration of half-maximal effect.

The experiment is described as follows: qHTS assay for MDR1-selective chemotherapeutics: Primary screen using the drug-selected MDR subline cells KB-V1. Note: nearly all actives have a fitted effect of over 60% in size. The following applies: KB-V1 MDR cells viability, CellTiter-Glo, 72 h; series mostly up to 46.1 µM. The essentials: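 Cells of the MDR subline KB-V1 are plated, dosed with compound at multiple concentrations, and incubated 72 h at 37 degrees C; CellTiter-Glo is then added and luminescence read after 10 min.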
`CSc1ncnc2c1ncn2CCCNCC1CCCCC1`: the Potency result was “inactive”. For the compound `Cn1ncc([N+](=O)[O-])c1C(=O)Nc1cc(Cl)ccc1Cl`, the Potency result was “inactive”.

As to `O=C(OCc1cn([C@H]2C[C@H](c3ccccc3)N(C(=O)c3cccs3)C[C@@H]2O)nn1)c1ccccc1`, the Potency result was “inactive”.

As for `Fc1ccc2[nH]c3c(N4CCSCC4)ncnc3c2c1`, the Potency was 3.26 µM (active). `COc1ccccc1C(=O)NC(CCSC)C(=O)N1CCN(C(C)=O)CC1` (stereo not given): the Potency result is “inactive”. Take `Cc1c(C(=O)NCc2ccccc2)cnn1-c1ccccc1`: the Potency entry is “inactive”. Turning to `CCN(CC)S(=O)(=O)c1cccc(NC(=O)c2ccc(S(=O)(=O)N3CCCC3)cc2)c1`, the Potency entry is “inactive”. Then `Cc1ccc(-c2nc(COC(=O)c3c(C)noc3C)cs2)cc1`, with 23.1 µM (active); and `CC(OC(=O)c1cccnc1Cl)C(=O)NC1CCCCC1` (stereo not given), with “inactive”; and `C=Cc1ccc(Cn2c(C(=O)O)c(CNC3CCCC3)c3ccc(C)cc32)cc1`, with “inactive”. Turning to `FC(F)(F)c1ccccc1Cc1c(-c2ccccc2)nc2c3ccccc3ccn12`, the Potency entry was “inactive”. As to `COc1cccc(CNc2nc3cc(-c4csc5ccccc45)sc3c(=O)n2C)c1`, the Potency entry was “inactive”.

As for `Cc1ccc(C(=O)Nc2ncccc2C)cc1S(=O)(=O)N1CCOCC1`, the Potency result was “inactive”. Consider `CN(CC(=O)NCC(c1ccccc1)N1CCCC1)S(=O)(=O)c1ccc(Cl)cc1` (stereo not given), for which the Potency is 20.6 µM (active). For the compound `Cc1cc(O)ccc1-c1cnc2ccccc2n1`, the Potency is 14.6 µM (active).

As to `O=C(OCc1ccc(Br)cc1)c1cccc(-c2nnc(-c3ccccc3)o2)c1`, the Potency is 9.2 µM (active). As to `COc1cccc(CNS(=O)(=O)c2ccc3c(c2)CC(C)N3C(=O)C2CCC2)c1` (stereo not given), the Potency entry was “inactive”.

For `CC(C)(C)NC(=O)C(CCc1ccccc1)n1c(=O)c(-c2ccccc2)nc2ccccc21` (stereo not given), the Potency entry is “inactive”. Next, `Cc1cccc2cc(CN(Cc3nnnn3Cc3ccccc3)C3CCCC3)c(=O)[nH]c12`: 20.6 µM (active); `CCOC(=O)C1=CCC2C(=O)N(Cc3ccccc3)C(=O)C12` (stereo not given): “inactive”; `CC1CCN(c2nc3ccc(C(=O)N4CCN(c5ccccc5)CC4)cc3s2)CC1`: “inactive”.

Consider `CC(C)(C)OC(=O)N1CCC(c2c(C(=O)N3CCN(c4cccc(Cl)c4)CC3)cnn2-c2cccc(Cl)c2)CC1`, for which the Potency entry was “inactive”. As for `Cc1ccc(S(=O)(=O)NCc2csc(C)n2)c(C)c1`, the Potency entry is “inactive”.

For the compound `CC(Sc1oc(-c2ccco2)nc1S(=O)(=O)c1ccc(Br)cc1)c1ccccc1` (stereo not given), the Potency entry was “inactive”.

As to `CC(C)(C)C1CCC(=O)N2CCC[C@]2(c2ccccc2)C1` (stereo not given in full), the Potency entry is “inactive”.

In the case of `CC(C)(C)c1ccc(C(=O)NNC(=O)Cc2ccccc2)cc1`, the Potency entry was “inactive”. Next, `COc1ccc(NC(=O)CN(C)C(=O)c2cc(C3CC3)nn2-c2ccccc2)cc1`: “inactive”; `CCOC(=O)c1c(NC(=O)COC(=O)c2ccc(S(=O)(=O)C(F)F)cc2)sc(C(=O)N(C)C)c1C`: “inactive”.

With `O=C(Nc1ccc(Cl)cc1)c1csc([C@@H]2O[C@H](CO)[C@H](O)[C@H](O)[C@H]2O)n1`, the Potency entry was “inactive”. For `Cc1cccc(-n2ccnc2SCC(=O)Nc2cc(C(F)(F)F)ccc2Cl)c1`, the Potency entry is “inactive”.

As for `O=C(C[C@H]1CC[C@H]2[C@@H](COC[C@H](O)CN2C(=O)c2ccccn2)O1)N1CCN(c2ccccc2)CC1`, the Potency result is “inactive”. For `COc1ccc(C2=NN(C(C)=O)C(c3ccccc3)C2)cc1` (stereo not given), the Potency result is “inactive”. Next, `O=C1c2cccc3cccc(c23)N1CN1CCN(c2ccccn2)CC1`: 5.8 µM (active). Take `C[C@@H]1CN([C@@H](C)CO)C(=O)c2c(c3ccccc3n2C)-c2ccccc2CO[C@H]1CN(C)C(=O)C1CC1`: the Potency result is “inactive”.

For the compound `Cc1cc(C)cc(NS(=O)(=O)c2ccc(Oc3ncc(C(F)(F)F)cc3Cl)cc2)c1`, the Potency was 16.4 µM (active).

Regarding `COC(=O)C[C@H]1C=C[C@@H](NS(=O)(=O)c2ccc(C)cc2)[C@@H](CO)O1`, the Potency entry is “inactive”.

With `COC(=O)c1cc(NC(=O)c2ccco2)ccc1N1CCOCC1`, the Potency entry was “inactive”. For `C[C@@H]1CN([C@H](C)CO)C(=O)CCCn2nncc2CO[C@@H]1CN(C)S(=O)(=O)c1cccc(C#N)c1`, the Potency result is “inactive”.

With `CC(=O)N1CCCc2cc(S(=O)(=O)N3CCCC(C(=O)NCc4ccc(Cl)cc4)C3)ccc21` (stereo not given), the Potency result is “inactive”. For `O=C(c1cccc(S(=O)(=O)Nc2ccccc2Cl)c1)N1CCN(C(=O)c2ccco2)CC1`, the Potency result was “inactive”.

`CN1CCN(C(=O)c2ccc(-c3cc4nc(NCc5cccnc5)n(C)c(=O)c4s3)cc2)CC1`: the Potency result is “inactive”.

Consider `CS(=O)(=O)N(Cc1nc2sc3c(c2c(=O)[nH]1)CCCC3)C1CCCCC1`, for which the Potency is 16.4 µM (active). Next, `COc1cccc(CNC(=O)CCC(=O)N2CC3CCCN3c3ccccc32)c1` (stereo not given): “inactive”. On to `Cc1nnc(SCC(=O)NCc2ccccc2Cl)c2nn(-c3ccccc3)c(C)c12`, for which the Potency entry was “inactive”. For the compound `N=C1C(c2nc3ccccc3s2)=C(O)CN1NC(=O)c1ccc([N+](=O)[O-])cc1`, the Potency was 18.4 µM (active). Regarding `CCCn1c(NCc2ccc(N(CC)CC)cc2)nc2ccccc21`, the Potency entry is “inactive”. Consider `Fc1ccc(-n2c(Cc3ccccc3)nnc2SCc2nc(-c3ccc(Cl)cc3)no2)cc1`, for which the Potency was 14.6 µM (active). Next, `O=C(O)C1=C/C(=C/C=[N+]2c3cc(O)c(O[C@H]4OC(CO)[C@@H](O)[C@@H](O)[C@@H]4O)cc3C[C@@H]2C(=O)[O-])C[C@H](C(=O)O)N1` (stereo not given in full): “inactive”.

As to `COC(=O)c1ccccc1SC1CC(=O)N(c2cccc(C)c2)C1=O` (stereo not given), the Potency entry is “inactive”.

On to `Cc1ccc(-c2noc(CSc3nnc(-c4ccc(Cl)cc4)n3C)n2)cc1`, for which the Potency result was “inactive”. On to `COc1ccc(NC(=O)CCC(=O)N2CCN(S(=O)(=O)c3ccc(C)cc3)CC2)c(OC)c1`, for which the Potency result is “inactive”. `COc1cc(NS(=O)(=O)c2ccc(NC(C)=O)cc2)cc(OC)c1`: the Potency result was “inactive”. Take `CCOC(=O)C1CCCN(S(=O)(=O)c2cc(-c3cc(C)no3)ccc2OC)C1` (stereo not given): the Potency entry is “inactive”.

As to `COc1ccc(-n2nnc(-c3nsc(NC(=O)c4ccc(C)c(C)c4)n3)c2C)cc1Cl`, the Potency entry is “inactive”.

For `O=C(c1cnn2c1NC(=C1CC1)C=C2C(F)F)N1CCc2ccccc2C1`, the Potency entry is “inactive”. For the compound `O=c1c2ccccc2nc(N/N=C/c2ccccc2)n1O`, the Potency result was “inactive”. On to `Cc1ccc(Cc2cnc(NC(=O)/C(C#N)=C/c3ccc(-c4cccc([N+](=O)[O-])c4)o3)s2)cc1`, for which the Potency was 18.4 µM (active).

For the compound `COc1ccc([C@H]2C[C@@H](n3cc(COC(=O)c4ccccc4)nn3)[C@H](O)CN2C(=O)c2cccs2)cc1`, the Potency result was “inactive”. Take `Cc1ccc(C)c(NC(=O)CSc2nc3c(oc4ccccc43)c(=O)n2-c2ccccc2)c1`: the Potency was 7.31 µM (active). Turning to `CC(=O)c1cccc(NC(=O)[C@@H](NC(N)=O)C(C)C)c1`, the Potency result is “inactive”. Regarding `Cc1ccc(S(=O)(=O)N2CCN(C(=O)COC(=O)c3c(C)noc3C)CC2)c(C)c1`, the Potency entry was “inactive”.

Consider `Cc1ccc(-n2c(C)cc(/C=N/Nc3ccc([N+](=O)[O-])cn3)c2C)c(C)c1`, for which the Potency result is “inactive”. With `COc1ccc(C(C(O)C(=O)c2c[nH]c3ccccc23)N2CCN(c3ccccc3)CC2)cc1` (stereo not given), the Potency entry was “inactive”. For `CC1(C(=O)NCc2ccc3c(c2)OCO3)CCN1CCc1ccccc1` (stereo not given), the Potency entry was “inactive”. Then `COc1ccc(C(=O)NNS(=O)(=O)c2ccc(C)cc2)cc1`, with “inactive”.

For `COc1ccc(/C=C(/NC(=O)c2ccccc2)C(=O)Nc2cccc(C(=O)O)c2)cc1`, the Potency entry is “inactive”. For the compound `C[C@@H]1CN([C@@H](C)CO)C(=O)CCCn2nncc2CO[C@@H]1CN(C)S(=O)(=O)c1ccc(-c2ccccc2)cc1`, the Potency result is “inactive”. Next, `O=C(Nc1nc2ccc([N+](=O)[O-])cc2s1)c1ccc(S(=O)(=O)N2CCCc3ccccc32)cc1`: 1.03 µM (active); `CCCCC(CCC(=O)Nc1ccc(C(=O)OCC)cc1)C(=O)O` (stereo not given): “inactive”; `Cc1ccc(CCNC(=O)CN2C(=O)CSc3ccc(S(=O)(=O)N4CCOCC4)cc32)cc1`: “inactive”. Regarding `O=C(c1ccccc1)N1N=C(c2ccccc2O)CC1c1ccc(Br)cc1` (stereo not given), the Potency result is “inactive”. Next, `O=C(NNC(=O)c1ccccc1O)c1ccccc1O`: 0.517 µM (active); `Cc1cccc(NC(=O)c2ccc([N+](=O)[O-])o2)c1`: 18.4 µM (active).

Consider `Cc1ccc(OCCSc2nc(-c3cccs3)nc3cc(=O)[nH]n23)cc1Cl`, for which the Potency entry is “inactive”. Then `C=CCn1c(=O)c(C(=O)NCc2ccc3c(c2)OCO3)c(O)c2ccccc21`, with “inactive”. `CN(Cc1ccccc1)c1ccc(/C=C/c2ccnc3ccccc23)cc1`: the Potency result is “inactive”. Turning to `CC1(C(=O)NCc2ccco2)Cc2c(-c3ccc4c(c3)OCO4)ccnc2O1` (stereo not given), the Potency was 2.59 µM (active). Consider `Cc1ccc(OCC(=O)Nc2ccccc2C(=O)NC2CC2)cc1C`, for which the Potency result is “inactive”.

With `C[C@H]1CN([C@@H](C)CO)C(=O)c2cc(-c3cccc(F)c3)cnc2O[C@@H]1CN(C)S(C)(=O)=O`, the Potency result was “inactive”. For `COc1ccc(-c2nc3cnccn3c2NC2CCCCC2)cc1-c1cccc(Cl)c1`, the Potency is 14.6 µM (active). In the case of `CCC1=Nc2cc(C(=O)NCCCN3CCOCC3)ccc2Sc2ccc(Br)cc21`, the Potency result is “inactive”. In the case of `CNC(=O)C[C@H]1C(=O)N(c2ccc(OC)cc2)C[C@@H]1Cc1ccccc1`, the Potency result is “inactive”. Then `CN1CCN(c2ccc([N+](=O)[O-])c(Sc3nc4ccccc4[nH]3)c2)CC1`, with 14.6 µM (active); and `CC1CCC2(CC1)NC(=O)N(CC(=O)NCc1ccco1)C2=O` (stereo not given), with “inactive”; and `CC(=O)NC(c1cccc(F)c1)c1nc(-c2cccc(F)c2)cs1` (stereo not given), with “inactive”.

Regarding `COc1ccccc1CNC(=O)c1cc(=O)c2ccccc2o1`, the Potency entry is “inactive”. Take `Cc1nc(Cl)cc(N/N=C/c2ccccc2)n1`: the Potency entry was “inactive”. Consider `CSc1ncnc2c1ncn2CCCNCc1cccs1`, for which the Potency entry was “inactive”. On to `CC1(C(=O)NS(=O)(=O)c2ccccc2)CCN1C(=O)c1ccccc1` (stereo not given), for which the Potency entry is “inactive”.

On to `CCS(=O)(=O)c1ccc(O)c(NC(=O)COc2ccc(Cl)cc2)c1`, for which the Potency result was “inactive”. As to `COc1ccc(-n2c(=O)c3ccccc3n(Cc3ccccc3Cl)c2=O)cc1`, the Potency entry was “inactive”. With `O=C(NC1CCCC1)C1c2ccccc2OCC(=O)N1CC(F)(F)F` (stereo not given), the Potency result is “inactive”. Then `CCc1nc2c(=O)[nH]cnc2o1`, with “inactive”; and `CC(=O)Nc1cccc(C(=O)OCC(=O)Nc2nnc(-c3ccccc3)o2)c1`, with “inactive”; and `O=C(NCCOc1ccccc1)c1ccccc1F`, with “inactive”.

Values taken from PubChem BioAssay AID1347076 (National Center for Advancing Translational Sciences (NCATS), 2019).
